PubChem BioAssay (NCI)
The panel holds about 79,000 compounds, 15% with a hit somewhere; the sample as a whole holds those more often. Unmarked numbers belong to inactive results. Activity calls are given as the source filed them. Cut-off read from the data, not from the text of the source: active = growth inhibition above about 70%; inactive = the rest.

Assays:
[1] = NCI Yeast Anticancer Drug Screen. Data for the rad50 strain (AID 155);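 note: 0% = growth of vehicle-only cultures of the same strain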; details: S. cerevisiae rad50 strain growth inhibition; at 50.0 µM; hits give high values
In short: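 DNA repair mutant yeast, compound exposure, growth read-out; inhibition is taken relative to vehicle.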

[2] = NCI Yeast Anticancer Drug Screen. Data for the mec2-1 strain (AID 157); details: S. cerevisiae mec2-1 strain, at 50.0 µM, hits give high values
In short: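 Test agents were screened against the mec2-1 yeast strain, with defined DNA repair or cell cycle alteration. Growth was scored as inhibition against vehicle-only controls.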

[3] = NCI Yeast Anticancer Drug Screen. Data for the sgs1 mgt1 strain (AID 161);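 note: 0% = growth of cultures given vehicle only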; details: S. cerevisiae sgs1 mgt1 strain, at 50.0 µM, hits give high values
In short: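 Mutant yeast exposed to compound; growth scored against vehicle-only wells.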

[4] = NCI Yeast Anticancer Drug Screen. Data for the cln2 rad14 strain (AID 165);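 note: 0% = growth equal to vehicle treated cultures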; details: S. cerevisiae cln2 rad14 strain, at 50.0 µM, hits give high values
In short: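 Growth of compound-exposed yeast (cln2 rad14 genotype) measured and expressed as inhibition relative to vehicle.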

[5] = NCI Yeast Anticancer Drug Screen. Data for the bub3 strain (AID 167); details: S. cerevisiae bub3 mutant strain, at 50.0 µM, hits give high values
In short: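 In this screen, a yeast mutant lacking normal mitotic checkpoint function is challenged with compound. Relative growth versus vehicle gives the inhibition value.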

[6] = NCI Yeast Anticancer Drug Screen. Data for the mlh1 rad18 strain (AID 175); details: S. cerevisiae mlh1 rad18 strain growth inhibition; at 50.0 µM; hits give high values
In short: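 In this whole-cell yeast screen, a strain with altered DNA damage repair is challenged with compound, and its growth is measured against matched vehicle-treated controls.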

Row | Structure (SMILES) | growth inhibition [1] | growth inhibition [2] | growth inhibition [3] | growth inhibition [4] | growth inhibition [5] | growth inhibition [6]
1 | O=[N+]([O-])c1cccc(/C=N\O)c1 | -17.8% | -8.45% | -9.9% | -7.45% | -1.2% | -8.4%
2 | O=C1c2cccc3cccc(c23)C(=O)N1CCCN(CCO)CCO | -1.25% | 4.25% | -4.35% | 7.95% | -7.6% | 14.2%
3 | N#CCCN(C1=NN(C(=O)CC(=O)Nc2ccccc2Cl)C(c2ccccc2)C1)c1ccc(Cl)cc1 (configuration not stated) | 28.4% | 19.1% | -10.1% | 25.9% | 16.1% | 3.95%
4 | O=C(Nc1ccccc1Cl)c1ccc([N+](=O)[O-])cc1 | 11.4% | 15.4% | 18.6% | 10.3% | 11.2% | 24.6%
5 | NC(=O)N/N=C1/C=C2CCCCC2CC1 (configuration not stated) | 6.8% | 0.35% | -1% | 10.8% | -16.4% | 10.2%
6 | NC1C2CC3CC1CC(C2)O3 (configuration not stated) | -10.8% | -8.1% | -9.4% | -68.5% | 7.45% | -14.3%
7 | CC(=O)NCCc1ccc(C(=O)O)cc1 | -17% | -1% | 2.2% | -34.2% | -11.4% | 3.65%
8 | CSc1nc2c(nc(N)n2C2OCC(O)C(O)C2O)c(=O)[nH]1 (configuration not stated) | -19.2% | -5.2% | -12.5% | -15% | -5.65% | -29.2%
9 | CCCCCC(=O)NC(=S)Nc1nn[nH]n1 | -38.8% | -50.7% | -39.1% | -8.4% | -25.3% | -47.1%
10 | CNc1ncnc2[nH]cc([N+](=O)[O-])c12 | 6.45% | 1.95% | 10.1% | 9.05% | 3.9% | 33.6%
11 | CSSC(SSC)C(SSC)SSC | -4.7% | 4.2% | 43.4% | 1.4% | 36.8% | 47.8%
12 | C[C@@H]1O[C@]2(O)[C@@H]3CCCN3S(=O)(=O)CCN2C1=O | 2.1% | -21.6% | -16.9% | 17.7% | -11.3% | -17.1%
13 | C=CCNCC(O)C(F)(F)C(F)(F)C(F)(F)C(F)(F)C(F)(F)C(F)(F)F (configuration not stated) | 22.5% | 28.9% | 32.1% | -6.9% | 7.55% | 27.6%
14 | NC(=O)C1=CNCCC1 | -1.15% | -6.05% | -6.35% | 12.3% | 10.7% | 14.7%
15 | O=C(O)CCCc1ccc2sc3ccccc3c2c1 | 47.4% | 32.6% | 27.6% | 50.5% | 24.9% | 76.8% (active)
16 | CC(=O)OCC1OC(n2c(Br)nc3c(N)ncnc32)C2OC(C)(C)OC12 (configuration not stated) | 14.3% | 6.2% | 16.4% | -2.7% | 1.3% | -6.55%
17 | CC(C)(O)c1cccc(I)c1 | 7.7% | -58.9% | -21.1% | -144% | -39.8% | 1.55%
18 | ONc1cnc2ccccc2n1 | -34.9% | -30.4% | -3.5% | -49.2% | -4.8% | 0.4%
19 | CCCCCCCCCCCCCCCC1=NN(c2ccc([N+](=O)[O-])cc2)C(=O)C1 | 14.9% | -3.8% | -25.8% | -8.4% | 1.3% | 0.75%
20 | COc1ccc(C(C)c2cc3c(cc2OCC(=O)O)OCO3)cc1OC (configuration not stated) | -7.65% | -10.2% | -6.85% | -4.8% | -0.2% | -3.2%
21 | CCCC1OC(C2CC=CCC2C)OCC1CC (configuration not stated) | -9.25% | 6.55% | 2.95% | -17.9% | -3.45% | -46%

Row | Structure (SMILES) | growth inhibition [1] | growth inhibition [2] | growth inhibition [3] | growth inhibition [4] | growth inhibition [5] | growth inhibition [6]
22 | CC(=O)Nc1ncc(CCC2OCCO2)c(=O)[nH]1 | -0.55% | -25.1% | 19.6% | -0.25% | 7.65% | 6.85%
23 | CCCCNS(=O)(=O)c1ccc(-c2ccc3c(c2)-c2ccc(S(=O)(=O)NCCCC)cc2S3(=O)=O)cc1 | 28.3% | 7.05% | 1.5% | -33.2% | 20.1% | 9.7%
24 | CCCCCCCCCCCCCCCC(=O)Oc1ccc(C(=S)N2CCOCC2)cc1 | 20.8% | 1.25% | 2.4% | 2.9% | 5.05% | 13.9%
25 | c1ccc(C2=Nc3ccccc3-c3ccccc3N2)cc1 | -2.95% | -1.35% | -6.05% | -28.4% | -4.75% | -8.05%
26 | Brc1nccs1 | -21.9% | -21.4% | -13.2% | -11.1% | -9.05% | -27.1%
27 | C=CCCCCCCCCC(=O)NC(C)C(C)(C)C (configuration not stated) | 29.9% | 19.8% | 14.7% | 39% | 27.3% | 25.5%
28 | N#C/C(=C\c1c2ccccc2c(Cl)c2ccccc12)C(N)=S | 34.2% | 24.9% | 45.1% | 7.55% | 15.4% | 24.4%
29 | CC(=O)Nc1ccc2oc(=O)[nH]c(=O)c2c1 | 10.8% | -15.1% | 6.3% | 9.9% | -18.6% | -0.55%
30 | CC(=O)c1c(C)cc(C)nc1C | 14.8% | -12.2% | 17.4% | 10% | 30.6% | 9%
31 | O=C(O)C1CCCCC1C(=O)Nc1cccc2ccccc12 (configuration not stated) | 6.65% | -2.8% | -4.3% | -7.95% | 24.4% | -39.5%
32 | O=C(NCCc1c[nH]c2ccccc12)C(F)(F)F | -15.8% | 7.6% | 18.2% | 6.85% | 29.2% | 0.3%
33 | CCCCNC(=O)CCC(NS(=O)(=O)c1ccc(C)cc1)C(=O)NCCCC (configuration not stated) | 5.1% | 2.1% | -9% | 1.85% | -3.1% | -18.7%
34 | Cc1nc2ccccc2nc1CC(=N)c1ccccc1 | 24.2% | 15.8% | -5.85% | 5.1% | 35.7% | 17.8%
35 | CC(=O)OC1CC2(c3ccccc3)C(=O)c3ccccc3N2O1 (configuration not stated) | 27.2% | -16.6% | -11.8% | -12.7% | 10.2% | 19.6%
36 | CC(O)c1cccc(NC(=O)Nc2ccc(Cl)c(Cl)c2)c1 (configuration not stated) | 12% | 83.4% (active) | 70% | 1.15% | 43.8% | 54.5%
37 | CC(=O)Nc1cccc(Cl)c1 | -2.25% | -24.5% | -0.2% | -4.8% | -1.45% | 6.5%
38 | COc1cc2c(c(OC)c1OC)-c1ccc(SCC3CCC4CC3C4(C)C)c(=O)cc1C(NC(C)=O)CC2 (configuration not stated) | 97.5% (active) | 97.3% (active) | 98% (active) | 96.2% (active) | 95.9% (active) | 96.9% (active)
39 | O=C(/C=C\c1ccc([N+](=O)[O-])cc1)c1ccccc1 | -1.6% | -6.1% | -2.4% | -28.3% | -3.6% | -16.2%
40 | CC(=O)OC(C[N+]1(C)CCCCCC1)C[N+]1(C)CCCCCC1 | -34.6% | -4.8% | -17.8% | -27.6% | 7.95% | -11.2%
41 | Cc1ccc(S(=O)(=O)/N=C/[N-][n+]2cccc(C)c2)cc1 | 3.6% | 8.8% | 4.4% | -14.6% | 0.45% | -4.2%
42 | CCCCn1cnc2c(SSc3ncnc4c3ncn4CCCC)ncnc21 | -11.6% | -11.3% | 5.1% | 12% | 22.4% | 75.7% (active)
